# From PubChem BioAssay
# Active and inactive are the calls of the source. No rule for the calls is given here.
# Target: Pantothenate synthetase (Mycobacterium tuberculosis (strain ATCC 25618 / H37Rv)) (UniProt P9WIL5)
# Assay: Recombinant Mtb pantothenate synthetase (PanC) inhibitors, coupled enzyme, confirmatory (AID 375);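 also: 0% = full reaction with vehicle and 100% = no enzyme background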
# Details: coupled enzyme assay; at 10 µM, active compounds read high
# Chain of Pantothenate synthetase (Mycobacterium tuberculosis (strain ATCC 25618 / H37Rv)) (P9WIL5 whole entry, looked up): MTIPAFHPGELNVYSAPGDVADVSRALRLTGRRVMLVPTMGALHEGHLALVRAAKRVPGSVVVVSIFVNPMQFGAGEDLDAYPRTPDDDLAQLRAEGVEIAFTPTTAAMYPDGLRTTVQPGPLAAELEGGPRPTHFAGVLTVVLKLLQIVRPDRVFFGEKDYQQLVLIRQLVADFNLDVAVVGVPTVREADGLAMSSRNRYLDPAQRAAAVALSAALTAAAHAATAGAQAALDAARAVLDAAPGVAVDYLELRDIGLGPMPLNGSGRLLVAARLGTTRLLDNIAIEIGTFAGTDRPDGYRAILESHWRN
row,SMILES,inhibition
1,CCCN1CCN(CCCNC(=O)Cn2ncc3c4ccccc4n(C)c3c2=O)CC1,3% (inactive)
2,CCOC(=O)C1CCCN(C(=O)c2cn(C)c(=O)c3cc(OC)c(OC)cc23)C1 (centres undefined),0% (inactive)
3,O=C(COc1nnc2ccccn12)N1CCN(S(=O)(=O)c2ccccc2)CC1,1% (inactive)
4,COc1ccc(NC(=O)CSc2nc3c(c(=O)n2-c2ccc(F)cc2)SCC3)cc1,0% (inactive)
5,CCC(=O)N1CCCc2cc(S(=O)(=O)N3CCCc4ccccc43)ccc21,4% (inactive)
6,O=C(COC(=O)C1CCN(S(=O)(=O)c2cccs2)CC1)c1cc2ccccc2o1,0% (inactive)
7,CCCn1c(=O)c2[nH]c(C3CCCC3)nc2n(CCC)c1=O,7% (inactive)
8,CC1(C)CC(=O)C2=C(C1)N(Cc1ccco1)C(=O)C2(NC(=O)C1CCCCC1)C(F)(F)F (centres undefined),4% (inactive)
9,COc1ccc(-c2ccc(-c3noc(-c4ccccc4OC)n3)c(OC)n2)cc1,0% (inactive)
10,CCOC(=O)c1ccc(S(=O)(=O)Nc2cc(C(C)(C)C)no2)cc1,2% (inactive)
11,CS(=O)(=O)N(CC(=O)Nc1cccc(F)c1)Cc1ccccc1,0% (inactive)
12,CCOC(=O)c1ccc(-n2c(C)nc3c(cnn3-c3ccccc3C)c2=O)cc1,0% (inactive)
13,Cc1ccc(C(=O)C2COC(=O)C2)cc1 (centres undefined),0% (inactive)
14,CC1Cc2nc(SCC(=O)Nc3ccc4c(c3)OCO4)n(-c3ccc(F)cc3)c(=O)c2S1 (centres undefined),0% (inactive)
15,Cc1ccc(S(=O)(=O)N2CCOCC2)cc1C(=O)OCC(=O)N1CCc2ccccc2C1,0% (inactive)
16,O=C(NCc1ccc2c(c1)OCO2)C1CCCN(S(=O)(=O)c2cccc3cccnc23)C1 (centres undefined),0% (inactive)
17,O=C(NCCCN1CCN(c2cccc(Cl)c2)CC1)c1ccc(N2CCCC2=O)cc1,1% (inactive)
18,COc1ccc2ccccc2c1CN1CCN(C)CC1,3% (inactive)
19,CC(=O)c1cn(CC(=O)NCc2ccc3c(c2)OCO3)c2ccccc12,0% (inactive)
20,Cc1cc(C(=O)Nc2cccnc2)no1,0% (inactive)

row,SMILES,inhibition
1,Cc1ccc(CCNC(=O)C2CCN(S(=O)(=O)c3cccc4nsnc34)CC2)cc1,6% (inactive)
2,CCCCOCP(=O)(CCCC)COCCCC,1% (inactive)
3,O=C(CCSc1ccccc1)N1CCN(C(=O)c2ccco2)CC1,0% (inactive)
4,O=C(Nc1ccc2c(c1)OCO2)C(c1ccc(Cl)cc1)N1CCN(C(=O)c2ccco2)CC1 (centres undefined),0% (inactive)
5,COc1ccc(N2CCN(C(=O)Cc3ccc(-n4c(=O)[nH]c5ccccc5c4=O)cc3)CC2)cc1,6% (inactive)
6,c1ccc(CCc2nn3c(Cn4cnc5ccccc54)nnc3s2)cc1,5% (inactive)
7,COC(=O)c1cc(Br)c(=O)n(CCc2ccc(F)cc2)c1,0% (inactive)
8,CCOc1ccc(C(=O)Nc2ccc(N3CCN(C)CC3)cc2)cc1Br,0% (inactive)
9,Cc1nc(SC2C=CS(=O)(=O)C2)n[nH]1 (centres undefined),5% (inactive)
10,O=C(Nc1ccc2c(c1)OCO2)c1cccc(Cl)c1,0% (inactive)
11,NS(=O)(=O)c1cc2c(cc1Cl)NCNS2(=O)=O,0% (inactive)
12,CC1(C)CC(=O)c2cnc(NC(=O)CCc3ccccc3)nc2C1,0% (inactive)
13,COC1CCCCC1Nc1cccc(SC)c1 (centres undefined),0% (inactive)
14,CCN(CC)S(=O)(=O)c1ccc2oc(C(=O)O)c(C)c2c1,0% (inactive)
15,CCS(=O)(=O)N1CCCC(C(=O)NCc2cccc(OC)c2)C1 (centres undefined),1% (inactive)
16,CCN(C(=O)c1c(-c2ccccc2)noc1C)c1ccccc1,0% (inactive)
17,CCOc1ccc(OCc2cccc(C(=O)N3CCCC3)c2)cc1,6% (inactive)
18,Cc1cc(NC(=O)c2ccc3c(c2)C(=O)N(Cc2cccnc2)C3=O)no1,0% (inactive)
19,Cn1c(C(=O)NCCCN2CCN(c3ccc(F)cc3)CC2)cc2c(=O)n(C)c3ccccc3c21,0% (inactive)
